# VHR inh abs = DUSP3 (human) phosphatase inhibition. P51452. recombinant VHR phosphatase, pNPP absorbance. inhibition, % at 13.3 µM. actives 0.52% (n = 290,000); in the data active = inhibition above about 50%
# BoNT-F LC inh = inhibitors of Botulinum neurotoxin F light chain protease; Multiplex microsphere protease cleavage assay, flow cytometry; inhibition, % at 10 µM; actives 0.22% (n = 360,000); in the data active = inhibition above about 35%, passing the limit was not always enough; inconclusive = no clear call, values can overlap the other calls
# Bead autofluor = flagged as autofluorescent in microsphere protease counterscreen; compound autofluorescence counterscreen, microsphere flow cytometry; active compounds read high; fluorescence intensity (concentration not given with the values); actives 3.1% (n = 360,000); AID 624483; in the data active = fluorescence intensity above about 16000; inconclusive = no clear call, values can overlap the other calls
# MazEF act = increases E. coli MazEF RNase cleavage of RNA | FAM/BHQ RNA-DNA oligo cleavage fluorescence, 5 h | P0AE70 | actives 0.32% (n = 350,000) | AID 504720 | activation, % at 20 µM; in the data active = activation above about 50%
# Anthrax LF inh2 = anthrax lethal factor protease inhibition; P15917; multiplex microsphere protease cleavage assay, LF; inhibition, % at 10 µM; actives 0.12% (n = 360,000); AID 588501
# BoNT A protease = BoNT A light chain protease inhibition | multiplex microsphere protease substrate cleavage, flow cytometry | actives 0.17% (n = 360,000) | AID 588499 | inhibition, % at 10 µM
# BoNTA LC inh 1 = inhibitors of Botulinum neurotoxin A light chain protease | shares compounds with BoNT-F LC inh | multiplex microsphere protease assay, flow cytometry | inhibition, % at 10 µM | actives 3% (n = 720); in the data active = inhibition above about 32%
# BoNTF LC inh 1 = blocks botulinum neurotoxin F light chain protease; inhibition, % at 10 µM; shares compounds with BoNT-F LC inh; multiplex microsphere protease cleavage assay, flow cytometry; 720 tested, under 10 active; call rule not given here
# LF protease CP1 = inhibitors of Bacillus anthracis lethal factor protease; inhibition, % at 10 µM; shares compounds with BoNT-F LC inh; AID 602142; multiplex microsphere protease cleavage assay, LF; 720 tested, under 10 active; call rule not given here
# Hits are given with their value; i = inactive; ? = inconclusive; nt = no result shown; + = active, no number. In the library only some 4.1% were active in any assay of this set; here they are far more common. Rule as the data show it, unless noted: active = inhibition above about 30%; inconclusive = no clear call, values can overlap the other calls; inactive = below that.
SMILES,VHR inh abs,BoNT-F LC inh,Bead autofluor,MazEF act,Anthrax LF inh2,BoNT A protease,BoNTA LC inh 1,BoNTF LC inh 1,LF protease CP1
c1ccc2c(Cn3nnc4ccccc43)cccc2c1,i,i,i,i,i,i,nt,nt,nt
C#CCN(CC(=O)OCC)S(=O)(=O)CCNC1CC1,nt,i,i,nt,i,i,nt,nt,nt
C/C(=N\NC(=O)c1ccccc1OCCOc1ccccc1)c1ccccc1F,nt,i,i,i,i,i,nt,nt,nt
CC(=O)c1cnn(-c2c(Cl)cc(Cl)cc2Cl)c1C,i,38,i,i,i,i,i,i,i
CCN(Cc1ccccc1)C(c1cc2ccc(C)cc2[nH]c1=O)c1nnnn1CCOC (stereo not drawn),i,i,?,i,?,?,i,i,i
CC(O)(c1cccc(F)c1)c1nc(-c2cncnc2)cs1 (stereo not drawn),nt,i,i,nt,i,i,nt,nt,nt
O=C(Nc1cccc(O)c1)c1c(O)c2ccccc2[nH]c1=O,i,36,i,i,i,i,i,i,i
CCN1CCN(CCNC(=O)c2ccc(CS(=O)c3ccc(Br)cc3)o2)CC1 (stereo not drawn),i,i,i,i,i,i,nt,nt,nt
CCCn1c(CCNc2nc(-c3cccc(Br)c3)cs2)nc2ccccc21,nt,i,i,i,i,i,nt,nt,nt
CCCN1C(=O)c2ccccc2NC1c1cc(OC)c(OC)c(OC)c1 (stereo not drawn),i,i,i,i,i,i,nt,nt,nt
CSc1nsc(SC)c1NC(=O)OCc1ccccc1,i,i,i,i,i,i,nt,nt,nt
O=C(Nc1ccccc1C(=O)O)c1cccc(S(=O)(=O)Nc2ccc(Br)cc2)c1,i,i,i,i,i,i,i,i,i
O=C(O)c1ccc(NS(=O)(=O)c2cccc(C(=O)Nc3ccc(Br)cc3)c2)cc1,i,?,i,i,31,i,i,i,i
O=C(NCC1CCCO1)c1nc2c(nnn2Cc2ccc(F)cc2)c(=O)[nH]1 (stereo not drawn),i,i,i,i,i,i,nt,nt,nt
CC(C)CNS(=O)(=O)c1ccc(CCC(=O)NC2CCCCC2)cc1,nt,i,i,i,59,i,i,i,i
CCOCCCNC(=O)C(c1ccc(C)cc1)N(Cc1ccc2c(c1)OCO2)C(=O)CNC(C)=O (stereo not drawn),i,35,i,i,i,i,i,i,i
Cc1ccc(-c2csc3nc4c5ccccc5c(NCCCN(C)C)nn4c(=O)c23)cc1,i,i,i,i,i,36,i,i,i
CCNc1nc2c(c(=O)n(C)c(=O)n2C)n1Cc1ccc(Cl)cc1,i,i,i,i,i,i,nt,nt,nt
O=C([C@H]1O[C@@H](n2ccc(=O)[nH]c2=O)[C@H](O)[C@@H]1O)N1CCN(Cc2ccccn2)CC1,nt,i,i,nt,i,i,nt,nt,nt
CN(Cc1ccccc1)C(=O)c1cccc(NC(=O)Cc2ccc(NC(=O)C3CCCN(C(=O)c4ccccc4)C3)cc2)c1 (stereo not drawn),nt,i,i,i,i,i,nt,nt,nt
O=C(Nc1ccccc1)c1cc(C2CCCN(C(=O)c3ccc4c(c3)CCO4)C2)on1 (stereo not drawn),nt,i,i,nt,i,i,nt,nt,nt
Cc1occc1-c1nnc(SCC(=O)N2CCCCC2C)o1 (stereo not drawn),nt,i,i,i,i,i,nt,nt,nt
Cc1ccc(NC(=O)CCc2ccc(C)o2)c(Br)c1,i,90.9,i,i,i,i,i,i,i
CCOc1ccc(Br)cc1C(=S)N1CCCC1,i,i,i,i,i,i,nt,nt,nt
O=[N+]([O-])c1ccc(Cl)cc1NCc1cccnc1,nt,?,i,i,i,i,nt,nt,nt
SMILES,VHR inh abs,BoNT-F LC inh,Bead autofluor,MazEF act,Anthrax LF inh2,BoNT A protease,BoNTA LC inh 1,BoNTF LC inh 1,LF protease CP1
COc1ccc(Cl)cc1NC(=O)C1CC(c2c(F)cccc2Cl)=NO1 (stereo not drawn),i,36.7,i,i,i,i,i,i,i
N#CC(c1ccncc1)(c1ncc(C(F)(F)F)cc1Cl)N1CCOCC1 (stereo not drawn),i,i,i,i,i,i,nt,nt,nt
NS(=O)(=O)c1ccc(NC=C2C(=O)OC3(CCCCC3)OC2=O)cc1,i,i,16483,i,i,i,nt,nt,nt
COc1ccc(C2CC(c3ccc(F)cc3)n3nc(NC(=O)c4ccco4)nc3N2)cc1 (stereo not drawn),i,i,i,i,i,i,i,i,i
Cc1ccc(C(=O)Nc2ccccc2C(=O)O)cc1S(=O)(=O)Nc1ccccc1,i,nt,nt,i,nt,nt,i,i,i
COc1cccc(-n2nnc3c(=O)n(Cc4ccccc4F)cnc32)c1,i,i,21710,i,i,i,nt,nt,nt
O=C(Nc1ccccc1)c1ccc(S(=O)(=O)Nc2cccc(O)c2)cc1,i,i,i,i,i,i,i,i,i
CN(C)c1nc(N)c2ncc(=S)[nH]c2n1,i,i,i,i,i,i,nt,nt,nt
O=S(=O)(c1cccc(C(F)(F)F)c1)N1CCC(CO)(CCCc2ccccc2)CC1,i,i,i,i,49,i,i,i,i
Cc1c(C(=O)NCC2CCCO2)oc2c(Cl)cccc12 (stereo not drawn),nt,i,?,i,?,i,nt,nt,nt
CC(=O)c1ccc(-c2ccc(C(=O)NC3CC(C)(C)NC(C)(C)C3)o2)cc1,nt,36,?,i,i,i,i,i,i
COc1ccc(Cn2nnnc2C(c2cc3cc(C)ccc3[nH]c2=O)N2CCOCC2)cc1 (stereo not drawn),i,i,22468,i,i,i,i,i,i
O=C(COC(=O)Cc1ccc(Br)cc1)NC1CCCC1,nt,i,i,i,i,i,nt,nt,nt
CCC(C)(C)n1nnnc1C(c1cc2cc(C)cc(C)c2[nH]c1=O)N1CCN(C(=O)c2ccco2)CC1 (stereo not drawn),i,i,i,i,i,i,i,i,i
CC(NC(=O)c1ccco1)C(=O)OCc1cccc(C(F)(F)F)c1 (stereo not drawn),nt,i,?,i,i,i,nt,nt,nt
COc1ccc(/C=C(/NC(=O)c2cccs2)C(=O)NC(C)(C)C)cc1OC,i,?,i,i,i,i,nt,nt,nt
CCc1ccc(S(=O)(=O)/N=C2\C=CC(=O)c3ccccc32)cc1,i,nt,nt,nt,nt,nt,nt,nt,nt
O=C1CCC(C(=O)Nc2ccccc2)N1 (stereo not drawn),i,i,i,i,i,i,nt,nt,nt
COc1ccc(C(CNC(=O)c2cccc(NS(=O)(=O)c3ccccc3)c2)N2CCCC2)cc1 (stereo not drawn),nt,i,i,i,i,i,nt,nt,nt
COc1ccc(CNC(=O)C2CCN(C(=O)c3ccc(-c4ccccc4)cc3)CC2)cc1,i,i,i,i,32,i,i,i,i
O=C(O)CSc1nnc(-c2ccc(Cl)cc2)n1-c1ccccc1,i,35.7,i,nt,i,i,i,i,i
Cc1nc2nc(CSc3ccc(Cl)cc3)cc(=O)n2[nH]1,i,79,i,i,i,i,i,i,i
Cc1nc2ccc([N+](=O)[O-])cc2c(=O)n1Cc1cccc(F)c1,i,85,i,i,60,i,i,i,i

# High-throughput results from PubChem.
